Test results as given in publication PMC8384837, “Expanding the binding specificity for RNA recognition by a PUF domain”.
Changes are numbered by the printed parent chain.

Key:
Assay in all cases: yeast three-hybrid, YBZ-1, SC-Leu-His + 0.5 mM 3-AT, 4 days
Settings in all cases: tags: N-Gal4 AD-HA kept; label: inside an RPR1-promoter hybrid RNA with tandem MS2 sites; ssRNA
PUM1 PUF domain R6-QWM = target: T1, PUM1 PUF domain R6-QWM (Homo sapiens, UniProt Q14671 828-1176, N1043Q;Y1044W;Q1047M)
T1 sequence: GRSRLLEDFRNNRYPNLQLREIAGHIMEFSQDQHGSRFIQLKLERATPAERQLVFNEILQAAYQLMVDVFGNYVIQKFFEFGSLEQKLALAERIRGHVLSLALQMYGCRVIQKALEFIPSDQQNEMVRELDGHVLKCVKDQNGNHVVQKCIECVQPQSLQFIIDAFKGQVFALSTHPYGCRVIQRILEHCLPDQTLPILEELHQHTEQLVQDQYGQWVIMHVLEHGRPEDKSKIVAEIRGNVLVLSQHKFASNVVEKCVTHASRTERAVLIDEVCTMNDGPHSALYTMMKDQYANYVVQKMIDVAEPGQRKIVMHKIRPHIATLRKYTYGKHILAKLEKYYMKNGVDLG
Summary of the method: (§1)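 Each repeat of the Pumilio-1 PUF domain was randomized at its three base-contacting residues, and these libraries were co-expressed from a centromeric plasmid with matching RNA elements in strain YBZ-1. After four days on SC-Leu (input) or SC-Leu-His + 0.5 mM 3-AT (selection), the repeat regions were PCR-amplified and Illumina-sequenced. The interaction score compares variant frequency between input and selection as a log change, computed in log2 with a pseudocount of 1 for absent variants.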

PUM1 PUF domain R6-LFV = target: T2, PUM1 PUF domain R6-LFV (Homo sapiens, UniProt Q14671 828-1176, N1043L;Y1044F;Q1047V)
T2 sequence: T1 sequence with Q216L, W217F, M220V
Summary of the method: as §1

PUM1 PUF domain R6-AYG = target: T3, PUM1 PUF domain R6-AYG (Homo sapiens, UniProt Q14671 828-1176, N1043A;Q1047G)
T3 sequence: T1 sequence with Q216A, W217Y, M220G
Summary of the method: as §1

PUM1 PUF domain R6-SRR = target: T4, PUM1 PUF domain R6-SRR (Homo sapiens, UniProt Q14671 828-1176, N1043S;Y1044R;Q1047R)
T4 sequence: T1 sequence with Q216S, W217R, M220R
Summary of the method: as §1

PUM1 PUF domain R7-NPR = PUM1 PUF domain R7-NPR (Homo sapiens, UniProt Q14671 828-1176, S1079N;N1080P;E1083R)
Summary of the method: as §1

PUM1 PUF domain R7-TTG = PUM1 PUF domain R7-TTG (Homo sapiens, UniProt Q14671 828-1176, S1079T;N1080T;E1083G)
Summary of the method: as §1

PUM1 PUF domain R5-WRD = PUM1 PUF domain R5-WRD (Homo sapiens, UniProt Q14671 828-1176, C1007W;Q1011D)
Summary of the method: as §1

“GGCUAGAACUAGUGGAUCCCCCGGCGCCCGGCGGCUCGAGCCCGGGUAAGUGAAAAUAGUCUGCAUGCCGCCGGGCGCCAUGCCUGCAGGUCGACUCUAGAAAACAUG” was tested, and the binding signal (PUM1 PUF domain R6-QWM) was 4.68 log2 enrichment (interaction score), the binding signal (PUM1 PUF domain R6-LFV) was 5.6 log2 enrichment (interaction score) and the binding signal (PUM1 PUF domain R6-AYG) was 2.71 log2 enrichment (interaction score).

In the case of “GGCUAGAACUAGUGGAUCCCCCGGCGCCCGGCGGCUCGAGCCCGGGUAAGUGCAAAUAGUCUGCAUGCCGCCGGGCGCCAUGCCUGCAGGUCGACUCUAGAAAACAUG”, the binding signal (PUM1 PUF domain R6-SRR) is reported as 3.26 log2 enrichment (interaction score).

For “GGCUAGAACUAGUGGAUCCCCCGGCGCCCGGCGGCUCGAGCCCGGGUAAGUCUAAAUAGUCUGCAUGCCGCCGGGCGCCAUGCCUGCAGGUCGACUCUAGAAAACAUG”, the binding signal (PUM1 PUF domain R7-NPR) was 0.79 log2 enrichment (interaction score).

With “GGCUAGAACUAGUGGAUCCCCCGGCGCCCGGCGGCUCGAGCCCGGGUAAGUUUAAAUAGUCUGCAUGCCGCCGGGCGCCAUGCCUGCAGGUCGACUCUAGAAAACAUG” the binding signal (PUM1 PUF domain R7-NPR) was 5.02 log2 enrichment (interaction score) and the binding signal (PUM1 PUF domain R7-TTG) was 3.76 log2 enrichment (interaction score).

With “GGCUAGAACUAGUGGAUCCCCCGGCGCCCGGCGGCUCGAGCCCGGGUAAGUGUUAAUAGUCUGCAUGCCGCCGGGCGCCAUGCCUGCAGGUCGACUCUAGAAAACAUG” the binding signal (PUM1 PUF domain R5-WRD) was 2.27 log2 enrichment (interaction score).
